PubChem BioAssay (NCATS)
Inconclusive results are not listed. A call without a number means that no potency is given here. Calls of active or inactive are those of the source. Unless noted, calls follow the shape of the dose curve; as a rule, active = well fitted inhibition curve with a large enough effect; inconclusive = small, poorly fitted or top-dose-only effect; inactive = flat fitted curve, though single readings scatter.

Tests used:
[1] = target: Glutathione peroxidase 1 (Homo sapiens) (UniProt P07203); assay: Primary qHTS Assay for Inhibitors of Recombinant Selenoprotein Glutathione Peroxidase 1 (GPX1) (AID 1845191); also: nearly all actives have a fitted effect of over 65% in size; also: potency is read from the fitted curve at half-maximal effect
Glutathione peroxidase 1 (Homo sapiens), sequence (P07203 whole entry, looked up): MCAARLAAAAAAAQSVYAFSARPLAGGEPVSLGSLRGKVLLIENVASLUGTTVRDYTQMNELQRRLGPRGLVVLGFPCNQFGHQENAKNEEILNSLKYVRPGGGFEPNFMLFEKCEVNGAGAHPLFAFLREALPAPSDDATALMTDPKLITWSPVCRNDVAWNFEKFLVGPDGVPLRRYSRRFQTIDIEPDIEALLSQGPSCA
In short: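 GR-coupled readout: NADPH consumption tracked by fluorescence, ex 340/em 450 nm, at t=0 and after 15 min at RT. Final mix 10 nM GPX1, 1 mM GSH, 0.5 mM CHP, 0.5 mM NADPH, 100 nM GR, 0.01% BSA, following 30 min enzyme–compound preincubation.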

[2] = target: Phospholipid hydroperoxide glutathione peroxidase GPX4 (Homo sapiens) (UniProt P36969); assay: Primary qHTS Assay for Inhibitors of Recombinant Selenoprotein Glutathione Peroxidase 4 (GPX4) (AID 1845192); also: nearly all actives have a fitted effect of over 65% in size; also: potency is read from the fitted curve at half-maximal effect; as to activity change, negative = inhibition: series mostly up to about 50 µM
Phospholipid hydroperoxide glutathione peroxidase GPX4 (Homo sapiens), sequence (P36969 whole entry, looked up): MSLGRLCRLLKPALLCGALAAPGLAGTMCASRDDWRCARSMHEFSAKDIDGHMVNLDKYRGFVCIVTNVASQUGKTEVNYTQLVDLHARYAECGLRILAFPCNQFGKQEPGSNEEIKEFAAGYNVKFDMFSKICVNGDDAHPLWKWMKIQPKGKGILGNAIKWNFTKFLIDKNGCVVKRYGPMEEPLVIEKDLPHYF
In short: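 Steps: GPX4 plus compound, 30 min RT; add GR/GSH/NADPH master mix; start with cumene hydroperoxide; read 340/450 nm fluorescence at 0 and 15 min. Finals were 200 nM GPX4, 1 mM GSH, 0.5 mM CHP, 0.5 mM NADPH, 100 nM GR.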

[3] = qHTS drug screen for cell cycle checkpoint inhibitors in PARPi-resistant BRCA-mutant ovarian cancer cell lines. (AID 1963452; calls by dose curve); details: PEO1/OlaR viability, CellTiter-Glo luminescence, 96 h, stronger effect = lower value
In short: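 PEO1, PEO4 and PEO1/OlaR ovarian cancer cells, 600 per well, exposed 96 h at 37C to a dilution series. Viability read by CellTiter-Glo luminescence, normalized to DMSO and empty wells; activity summarized as Z-AUC.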

[4] = measured here: PEO1 parental Z-AUC

**Q.** With `CSCCNc1nc(SCCC(F)(F)F)nc2c1ncn2[C@@H]1O[C@H](COP(=O)(O)OP(=O)(O)C(Cl)(Cl)P(=O)(O)O)[C@@H](O)[C@H]1O` as the molecule, how does the Potency [1] read?
**A.** inactive

**Q.** What about the Potency [2] of the same molecule?
**A.** inactive

**Q.** With `CCN(CC)CCS(=O)(=O)[C@@H]1CCN2C(=O)c3coc(n3)CC(=O)C[C@H](O)/C=C(C)/C=C/CNC(=O)/C=C/[C@@H](C)[C@@H](C(C)C)OC(=O)[C@@H]12` as the molecule, how does the Potency [1] read?
**A.** inactive

**Q.** What about the Potency [2] of the same molecule?
**A.** 6.31 µM (active)

**Q.** Which Potency [1] does the source give for `CN1CC(O)c2cc(N=NC(=N)N)c(O)cc21` (stereo not drawn) here?
**A.** inactive

**Q.** What about the Potency [2] of the same molecule?
**A.** inactive

**Q.** For `CC(C)OC(=O)[C@H](C)N[P@@](=O)(OC[C@H]1O[C@@H](n2ccc(=O)[nH]c2=O)[C@](C)(F)[C@@H]1O)Oc1ccccc1`, which Potency [1] is on record?
**A.** inactive

**Q.** What about the Potency [2] of the same molecule?
**A.** inactive

**Q.** Which Potency [1] does the source give for `CC1(C)S[C@@H]2[C@H](NC(=O)[C@H](NC(=O)N3CCNC3=O)c3ccccc3)C(=O)N2C1C(=O)O` (stereo partly drawn) here?
**A.** inactive

**Q.** And the Potency [2]?
**A.** inactive

**Q.** Which Potency [1] does the source give for `C#C[C@]1(O)CC[C@H]2[C@@H]3CCC4=CC(=O)CCC4[C@H]3CC[C@@]21CC` (stereo partly drawn) here?
**A.** inactive

**Q.** And the Potency [2]?
**A.** inactive

**Q.** What does the source list for `C=Cc1c(C)c2cc3nc(c(CC(=O)N[C@@H](CC(=O)O)C(=O)O)c4nc(cc5[nH]c(cc1[nH]2)c(C)c5CC)C(C)=C4C(=O)O)[C@@H](CCC(=O)O)[C@@H]3C`?
**A.** Potency [1]: inactive; Potency [2]: inactive

**Q.** Which results are given for `Cc1oc(-c2ccccc2)nc1CCOc1ccc(CC2C(=O)NOC2=O)cc1` (stereo not drawn)?
**A.** Potency [1]: inactive; Potency [2]: 14.1 µM (active)

**Q.** With `C[C@]12C=CC(=O)C=C1CC[C@@H]1[C@@H]2[C@@H](O)C[C@@]2(C)[C@H]1CC[C@]2(O)C(=O)COP(=O)(O)O` as the molecule, how does the outcome [1] read?
**A.** inactive [at 9.52 µM]

**Q.** What about the outcome [2] of the same molecule?
**A.** inactive [at 9.73 µM]

**Q.** With `CCOc1cc(C(CS(C)(=O)=O)N2C(=O)c3cccc(NC(C)=O)c3C2=O)ccc1OC` (stereo not drawn) as the molecule, how does the Potency [1] read?
**A.** inactive

**Q.** And the Potency [2]?
**A.** inactive

**Q.** What does the source list for `O[C@@H]1[C@@H](O)[C@@H](O)OC[C@@H]1O`?
**A.** Potency [1]: inactive; Potency [2]: inactive

**Q.** With `CO[C@@H]1[C@@H](O[C@@H]2O[C@H](C)[C@@H](O[C@H]3C[C@@](C)(O)[C@H](O)[C@H](C)O3)[C@H](N(C)C)[C@H]2O)[C@@H](CC=O)C[C@@H](C)[C@@H](O[C@H]2CC[C@H](N(C)C)[C@@H](C)O2)/C=C/C=C/C[C@H](C)OC(=O)C[C@H]1O` as the molecule, how does the Potency [1] read?
**A.** inactive

**Q.** What about the Potency [2] of the same molecule?
**A.** inactive

**Q.** For `[2H]C([2H])([2H])C(O)(CCO[C@@H](C)[C@H]1CC[C@H]2/C(=C/C=C3\C[C@@H](O)C[C@H](O)C3=C)CCC[C@]12C)C([2H])([2H])[2H]`, which Potency [1] is on record?
**A.** inactive

**Q.** And the Potency [2]?
**A.** inactive

**Q.** Which Potency [1] does the source give for `CC(C)=C/C(C)=N\Nc1nncc2ccccc12` here?
**A.** inactive

**Q.** And the Potency [2]?
**A.** inactive

**Q.** What does the source list for `OCC1OC(c2ccc(Cl)c(Cc3ccc(OC4CCOC4)cc3)c2)C(O)C(O)C1O` (stereo not drawn)?
**A.** Potency [1]: inactive; Potency [2]: inactive

**Q.** Which Potency [1] does the source give for `CONC(=O)c1ccccc1Nc1cc(Nc2cc(C)nn2C(C)C)ncc1Cl` here?
**A.** inactive

**Q.** And the Potency [2]?
**A.** inactive

**Q.** And the Z-AUC [3]?
**A.** 0.959 (inactive)

**Q.** And the Z-AUC [3, 4]?
**A.** 0.188

**Q.** And the Z-AUC ([3]; measured here: PEO4 Z-AUC)?
**A.** 0.196

**Q.** What does the source list for `OCc1cc(C(O)CNCCCCCCOCCOCc2c(Cl)cccc2Cl)ccc1O` (stereo not drawn)?
**A.** Potency [1]: inactive; Potency [2]: inactive

**Q.** What does the source list for `O=c1c2c(c1=O)N(CCP(=O)(O)O)CCCN2`?
**A.** Potency [1]: inactive; Potency [2]: inactive

**Q.** For `COc1cc2c(c(OC)c1OC)-c1c(cc3c(c1OC)OCO3)C[C@H](C)[C@@](C)(O)C2`, which Potency [1] is on record?
**A.** inactive

**Q.** What about the Potency [2] of the same molecule?
**A.** inactive

**Q.** Which results are given for `NS(=O)(=O)c1ccc(-n2nc(C(F)(F)F)cc2-c2ccc(F)cc2)cc1`?
**A.** Potency [1]: inactive; Potency [2]: inactive

**Q.** Which results are given for `Cc1cc(O)ccc1C(C)(C)C`?
**A.** Potency [1]: inactive; Potency [2]: inactive

**Q.** With `CC(=O)O[C@]1(C(C)=O)CC[C@H]2[C@@H]3C=C(C)C4=CC(=O)CC[C@@H]4[C@H]3CC[C@@]21C` as the molecule, how does the Potency [1] read?
**A.** inactive

**Q.** What about the Potency [2] of the same molecule?
**A.** inactive

**Q.** Which Potency [1] does the source give for `C=CC1(C)CC(=O)C2(O)C(C)(O1)C(OC(C)=O)C(OC(=O)CCN(C)C)C1C(C)(C)CCC(O)C12C` (stereo not drawn) here?
**A.** inactive

**Q.** What about the Potency [2] of the same molecule?
**A.** inactive

**Q.** Which Potency [1] does the source give for `O=C(O)C(O)C(O)C(=O)O` (stereo not drawn) here?
**A.** inactive

**Q.** And the Potency [2]?
**A.** inactive

**Q.** Which results are given for `CCCCCC(O)/C=C/[C@@H]1C(CCCCCCC(=O)O)C(=O)C[C@@H]1O` (stereo partly drawn)?
**A.** Potency [1]: inactive; Potency [2]: inactive

**Q.** Which results are given for `CCC1OC(=O)C(C)C(OC2CC(C)(OC)C(O)C(C)O2)C(C)C(OC2OC(C)CC(N(C)C)C2O)C(C)(O)CC(C)C2NC(COCCOC)OC(C2C)C1(C)O` (stereo not drawn)?
**A.** Potency [1]: inactive; Potency [2]: inactive

**Q.** What does the source list for `O=C(OC1C(OC(=O)c2cccnc2)C(OC(=O)c2cccnc2)C(OC(=O)c2cccnc2)C(OC(=O)c2cccnc2)C1OC(=O)c1cccnc1)c1cccnc1` (stereo not drawn)?
**A.** Potency [1]: inactive; Potency [2]: inactive

**Q.** What does the source list for `C[N+](C)(C)CCOP(=O)([O-])OP(=O)(O)OC[C@H]1OC(n2ccc(N)nc2=O)[C@H](O)[C@@H]1O` (stereo partly drawn)?
**A.** outcome [1]: inactive [at 0.4 µM]; activity change, negative = inhibition [2]: 0.205% [at 0.409 µM] (inactive)

**Q.** Which Potency [1] does the source give for `CC[C@H]1OC(=O)C[C@@H](O)[C@H](C)[C@@H](OC2OC(C)C(O)C(N(C)C)C2O)[C@@H](CCN2CCCCC2)C[C@@H](C)C(=O)/C=C/C(C)=C/[C@@H]1CN1CCCCC1` (stereo partly drawn) here?
**A.** inactive

**Q.** And the Potency [2]?
**A.** inactive

**Q.** For `COc1ccc(CC(C)(C)NC[C@H](O)c2cc(O)cc3c2OCC(=O)N3)cc1`, which Potency [1] is on record?
**A.** inactive

**Q.** And the Potency [2]?
**A.** inactive

**Q.** For `CCCCCCCCCCCCCCCC(=O)OCC(=O)[C@@]1(O)[C@H](C)C[C@H]2[C@@H]3CCC4=CC(=O)C=C[C@]4(C)[C@@]3(F)[C@@H](O)C[C@@]21C`, which Potency [1] is on record?
**A.** inactive

**Q.** And the Potency [2]?
**A.** inactive

**Q.** Which results are given for `Cc1oc(=O)oc1COC(=O)N1CC[C@@H](N2CC/C(=C\C3=C(C(=O)O)N4C(=O)[C@@H](NC(=O)/C(=N/O)c5nsc(N)n5)[C@H]4SC3)C2=O)C1`?
**A.** Potency [1]: 7.18 µM (active); Potency [2]: 10 µM (active)

**Q.** For `CN1C2CC[C@@H]1CC(OC(=O)[C@H](CO)c1ccccc1)C2` (stereo partly drawn), which Potency [1] is on record?
**A.** inactive

**Q.** And the Potency [2]?
**A.** inactive

**Q.** With `[2H]C([2H])([2H])C(CCC[C@@H](C)[C@H]1CC[C@H]2/C(=C/C=C3\C[C@@H](O)C[C@H](O)C3=C)CCC[C@]12C)C([2H])([2H])[2H]` as the molecule, how does the Potency [1] read?
**A.** inactive

**Q.** What about the Potency [2] of the same molecule?
**A.** 14.1 µM (active)

**Q.** For `C[C@@H]1O[C@@H](O[C@@H]2/C=C/C=C/C=C\C=C\C[C@H](C)OC(=O)/C=C/[C@H]3O[C@@H]3C[C@H](O)C[C@]3(O)C[C@@H](O)[C@@H](C(=O)O)[C@H](C2)O3)[C@H](O)[C@H](N)[C@@H]1O`, which Potency [1] is on record?
**A.** inactive

**Q.** What about the activity change, negative = inhibition [2] of the same molecule?
**A.** -18.7% [at 9.73 µM] (inactive)

**Q.** What does the source list for `CCCCC(C)(O)CC=C[C@H]1[C@H](O)CC(=O)[C@H]1CCCCCCC(=O)OC` (stereo partly drawn)?
**A.** Potency [1]: inactive; Potency [2]: inactive

**Q.** For `CC[C@H]1[C@@H](O)[C@@H]2[C@H](CC[C@]3(C)[C@@H]([C@H](C)CCC(=O)O)CC[C@@H]23)[C@@]2(C)CC[C@@H](O)C[C@@H]12`, which Potency [1] is on record?
**A.** inactive

**Q.** And the Potency [2]?
**A.** 11.2 µM (active)

**Q.** For `CC[C@@H]1CCN[C@H](C(=O)N[C@@H]([C@H]2O[C@H](SC)[C@H](O)[C@@H](O)[C@H]2O)[C@H](C)Cl)C1`, which Potency [1] is on record?
**A.** inactive

**Q.** And the Potency [2]?
**A.** inactive

**Q.** Which Potency [1] does the source give for `O=C(Nc1ccc(-c2ccnc(Nc3ccc(N4CCOCC4)cc3)n2)cc1)[C@@H]1CCCN1` here?
**A.** inactive

**Q.** And the Potency [2]?
**A.** inactive

**Q.** And the Z-AUC [3]?
**A.** -0.466 (inactive)

**Q.** What about the Z-AUC [3, 4] of the same molecule?
**A.** 0.455

**Q.** And the Z-AUC ([3]; measured here: PEO4 Z-AUC)?
**A.** 0.0561

**Q.** With `CCCCCCO[C@@H](C)c1cccc(-c2csc(NC(=O)c3cc(Cl)c(/C=C(\C)C(=O)O)c(Cl)c3)n2)c1OC` as the molecule, how does the Potency [1] read?
**A.** inactive

**Q.** What about the Potency [2] of the same molecule?
**A.** 2.51 µM (active)

**Q.** Which results are given for `CC(C)C(=O)OCC(=O)[C@@]12OC(C3CCCCC3)O[C@@H]1C[C@H]1[C@@H]3CCC4=CC(=O)C=C[C@]4(C)[C@H]3[C@@H](O)C[C@@]12C` (stereo partly drawn)?
**A.** Potency [1]: inactive; Potency [2]: inactive
